AmpC inh no detg: inhibitors of E. coli AmpC beta-lactamase without detergent | AmpC nitrocefin hydrolysis, absorbance 480 nm, 0.0001% Triton | 0.52% of 330,000 active | P00811 | Potency, µM (titrated, usually from 57.1 µM), for inactives: at the top dose activity change, negative = inhibition, most hits filed as inhibitors;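 further: plate controls were no compound for no effect and no enzyme for full effect; nearly all actives have a fitted effect of over 20% in size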
Target sequence (P00811 whole entry, looked up): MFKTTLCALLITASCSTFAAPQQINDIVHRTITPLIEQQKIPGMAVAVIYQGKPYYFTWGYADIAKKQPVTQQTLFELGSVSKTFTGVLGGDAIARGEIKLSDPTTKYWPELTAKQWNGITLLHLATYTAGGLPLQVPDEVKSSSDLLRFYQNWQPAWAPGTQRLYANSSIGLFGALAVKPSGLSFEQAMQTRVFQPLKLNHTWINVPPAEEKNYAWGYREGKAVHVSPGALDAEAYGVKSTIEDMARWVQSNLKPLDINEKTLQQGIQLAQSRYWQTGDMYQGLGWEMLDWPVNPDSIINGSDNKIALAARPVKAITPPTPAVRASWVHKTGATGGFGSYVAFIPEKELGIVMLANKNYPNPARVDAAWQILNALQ
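20 mM phosphate pH 7.0 + 0.01% (detergent screen) or 0.0001% Triton X-100; 5.3 nM AmpC reagent; cpd preinc 15 min RT; nitrocefin (800 uM stock) to start; A480 q20 s × 4 min; Activity was normalised to no-enzyme and no-compound control wells.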
Pf growth 48h: inhibits P. falciparum growth in the first generation, 48 h | P. falciparum luciferase growth in erythrocytes, 48 h | Potency, µM (doses to about 28.7 µM), without a hit: at the top dose activity change, negative = inhibition, actives largely listed as inhibitors | 5.9% of 310,000 active | AID 504832; further: on the % scale 0 is the no-effect control and ±100 the full control effect
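Cell-based growth assay: transgenic P. falciparum expressing firefly luciferase, cultured in red cells within RPMI 1640 containing 0.5% w/v Albumax, 24 mM bicarbonate and gentamycin. A drop in luciferase activity indicates inhibition.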
SARS PLpro yeast: inhibitors of SARS-CoV papain-like protease in yeast; S. cerevisiae expressing SARS-CoV PLpro, growth rescue; 0.19% of 330,000 active; Potency, µM (highest dose often 32.9 µM), without a hit: top-dose activity, positive = growth rescue, most hits filed as activators; calls by dose curve; further: 0% is about no effect; nearly all actives have a fitted effect of over 55% in size
Pf growth 96h: P. falciparum growth inhibition at 96 hours; 6.9% of 320,000 active; AID 504834; P. falciparum luciferase reporter growth, 96 h; Potency, µM (top dose mostly 28.7 µM), for inactives: top-dose activity change, negative = inhibition, most hits filed as inhibitors; further: on the % scale 0 is the no-effect control and ±100 the full control effect
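P. falciparum expressing integrated firefly luciferase grown in erythrocytes (2% hematocrit, 0.05% parasitemia final) with compounds for 96 hours at 37 C, 5% CO2. Growth inhibition read as loss of luminescence after adding luciferase detection reagent.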
Sm TGR inh: inhibitors of Schistosoma mansoni thioredoxin glutathione reductase. purified TGR, DTNB reduction, TNB absorbance 405 nm. Q962Y6. 3% of 360,000 active. Potency, µM (highest dose often 114 µM), for the others: at the highest dose activity change, negative = inhibition, usual class: inhibitors; further: on the % scale 0 is the no-effect control and ±100 the full control effect; nearly all actives have a fitted effect of over 60% in size
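Kinetic colorimetric format: TGR-catalysed, NADPH-driven DTNB reduction monitored via TNB absorbance. Enzyme dispensed at 20 nM; compound exposure 15 min at room temperature before reaction start.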
AmpC inh detg: blocks E. coli AmpC beta-lactamase in detergent assay | Potency, µM (titrated, usually from 114 µM), for the others: top-dose activity change, negative = inhibition, most hits filed as inhibitors | AmpC hydrolysis of nitrocefin, absorbance 480 nm, 0.01% Triton | P00811 | 0.041% of 370,000 active;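 further: 0% = no-compound wells and -100% = no-enzyme wells; nearly all actives have a fitted effect of over 25% in size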
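AmpC (5.3 nM in the dispensed reagent) in 20 mM phosphate pH 7.0 with 0.01% (detergent screen) or 0.0001% Triton X-100 was preincubated with compounds for 15 min at room temperature. Nitrocefin was then added from an 800 uM solution, and hydrolysis was followed at 480 nm.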
The depositor's hits bear a star; ? = inconclusive; · = no result given; [ ] = remark or other dose. Shown are actives, neighbours in structure and some others; about 12% of the full set was active somewhere. Unless noted, the call rests on the fitted dose curve; in most records, active means well fitted curve in the direction sought with a large enough effect; inconclusive means small, poorly fitted or top-dose-only effect, or another doubt; inactive means no such curve, though single readings can be large; an effect the other way counts as inactive or inconclusive. Potency means the concentration at half of the fitted maximal effect.

SMILES | AmpC inh no detg | Pf growth 48h | SARS PLpro yeast | Pf growth 96h | Sm TGR inh | AmpC inh detg
Cc1cccc(NC(=O)C2CCCN(c3nnc(-n4c(C)ccc4C)s3)C2)c1C (centres undefined) | · | · | · | · | -32% | 0%
CCCC(=O)OCCNc1cc(SCCC(=O)OC)c2nonc2c1[N+](=O)[O-] | 17% | -7% | -37% | 30% | 3.5µM* | -1%
Cc1[nH]c2ccccc2c1Cc1n[nH]c(=S)n1C | -27% | 15% | 10% | 5.2µM* | -9% | -3%
O=C(Nc1ccc(Cl)cc1)c1cncs1 | -13% | 37% | -2% | -6% | 11% | 9%
Cc1ccccc1NC(=S)N(Cc1cccnc1)Cc1ccco1 | -4% | ? | 21% | 1.9µM* | -9% | ?
CN(c1ccc(C(=O)NC2CC2)cc1)S(=O)(=O)c1ccccc1 | -9% | 4.7µM* | 2% | · | -14% | -5%
COc1cccc(CNC(=O)C2=C(C)C(=O)OC23CCN(C(C)=O)CC3)c1OC | · | · | · | · | 2% | 12%
O=C(Nc1ccccc1)C1=C(c2ccccc2)S(=O)(=O)CCS1(=O)=O | -34% | 12µM* | 4% | ? | 0.25µM* | -3%
O=C(Nc1cccc(S(=O)(=O)C(F)F)c1)c1ccc(Cl)c(S(=O)(=O)N2CCOCC2)c1 | -44% | 9.3µM* | 3% | · | -6% | -11%
CC1CCN(c2nc3c(c(=O)n(C)c(=O)n3C)n2CCSc2nc3ccccc3s2)CC1 | 15% | · | -2% | ? | 1%[11.4 µM] | -9%
Cc1ccc(NC(=O)CSc2nnc(CCCCCNC(=O)OC(C)(C)C)o2)c(C)c1 | 44% | -14% | 10% | 13µM* | -5% | 0%
O=C(O)C1Cc2ccccc2CN1C(=O)c1ccco1 (centres undefined) | -16% | -9% | 7% | 1% | ? | -15%
O=C(O)CCc1nn2cc(-c3ccccc3)nc2[nH]c1=O | -14% | ? | 0% | ? | -11% | -11%
CCN1CCN(C(CNS(=O)(=O)c2ccc(OC)c(C)c2)c2cccnc2)CC1 (centres undefined) | -11% | -5% | -1% | 15µM* | -2% | 5%
CCc1ccc(N2C(=O)Nc3ccccc3C2(O)C(=O)N2CCN(c3ccccn3)CC2)cc1 (centres undefined) | -17% | -8% | -4% | -1% | -10% | 3%
CCC(OC(=O)C(NC(=O)c1ccccc1)c1ccccc1)C(=O)Nc1cc(C)on1 (centres undefined) | -14% | 15% | 22µM* | 7% | -4% | ?
CCOC(=O)c1c(C)c(C)n(Cc2cccc(OC)c2OC)c1C | 0% | 12µM* | 15% | 8.3µM* | ? | -18%
O=S(=O)(NCC(c1cccnc1)N1CCN(Cc2ccccc2)CC1)c1ccc(F)cc1 (centres undefined) | 73% | ? | -1% | ? | -6% | -5%
CCOc1nc2cnccc2n(CC(=O)Nc2c(C)cccc2CC)c1=O | -13% | 3% | -1% | ? | 4% | 1%
Nc1ncc(-n2cncn2)c(-c2ccc(Cl)cc2)n1 | -4% | 24% | 1% | 65% | -3% | -3%
Cc1ccc(C2(c3ccccc3)NC(=O)N(CC(=O)N(C)C3CCS(=O)(=O)C3)C2=O)cc1C (centres undefined) | 205% | ? | -17% | ? | 3% | -3%
CC(Sc1nc2ccccc2c(=O)n1CC1CCCO1)C(=O)N(C)c1ccccc1 (centres undefined) | 100% | ? | 1%[6.58 µM] | ? | -16% | -17%
Cc1cc(C)n(-c2nc(N(C)C)nc(N3CCOCC3)n2)n1 | -2% | · | 21% | -9% | 3% | -15%
Cc1cccc(C2CC(c3ccc(Cl)cc3)Nc3nc(N)nn32)c1 (centres undefined) | 3.5µM* | -19% | -1% | 46% | -6% | ?
CCOC(=O)/C(C#N)=C/Nc1ccccc1NS(=O)(=O)c1ccc2c(c1)OCCO2 | -12% | 9.3µM* | -3% | 12µM* | 1% | -2%
SMILES | AmpC inh no detg | Pf growth 48h | SARS PLpro yeast | Pf growth 96h | Sm TGR inh | AmpC inh detg
O=C1c2ccccc2C(=O)N1/N=C/c1ccc(O)c(O)c1O | -50% | ? | ? | -12% | 50µM* | -1%
CCOC(=O)c1c[nH]c2c(Cl)ccc(Cl)c2c1=O | -26% | 14% | -2% | -8% | 8% | ?
CC(=O)c1ccc(NC(=S)NC(NC(=O)c2ccco2)C(Cl)(Cl)Cl)cc1 (centres undefined) | 13µM* | · | 5% | -32% | ? | 2%
COC(=O)CC(NC(=O)c1ccco1)c1ccc(C(C)C)cc1 (centres undefined) | -2% | -17% | -10% | · | 0% | -1%
O=C(CCCn1c(SCC(=O)NC2CCCCC2)nc2ccccc2c1=O)NCC1CCCO1 (centres undefined) | -10% | ? | -3% | 12µM* | 5% | ?
CC(=O)N1CCC(=NNc2ncc(C(F)(F)F)cc2Cl)CC1 | ? | 0% | 1% | 51% | 2% | -4%
COc1ccc(S(=O)(=O)N(CC(=O)Nc2ccc(S(=O)(=O)N3CCOCC3)cc2)Cc2ccc(F)cc2)cc1 | -15% | 15µM* | 19% | ? | 2% | -15%
COc1ccc(-n2cc(CNCCc3cnc[nH]3)c(-c3cccc(F)c3)n2)cc1 | 231% | 1.7µM* | 0% | ? | 17%[57.1 µM] | 8%
COc1ccc(Cl)cc1C(=O)Nc1ccc(NC(=O)c2ccco2)cc1 | -32% | ? | -10% | 2.1µM* | 3% | -8%
O=C(NC(=S)Nc1ccc(Cc2ccncc2)cc1)c1ccccc1 | -9% | -66% | 7% | ? | -33% | 1%
COc1ccc(-c2cc(C(F)(F)F)n3ncc(C(=O)N(C)Cc4ccccc4)c3n2)cc1 | 65% | ? | -1% | ? | -2% | 4%
Cc1cc(C)c2c(CC(=O)N(Cc3ccccc3)C3CCS(=O)(=O)C3)coc2c1 (centres undefined) | · | · | · | · | 3% | 12%
O=C(c1ccccc1N(Cc1ccccc1)S(=O)(=O)c1ccccc1)N1CCOCC1 | 104% | -65% | -5% | 0% | -5% | -7%
Nc1c(C(=O)Nc2ccc(S(=O)(=O)N3CCCC3)cc2)sc2nc3cc4c(cc3cc12)CCC4 | -17% | 1.9µM* | 1% | -9% | 2% | ?
CNC1C(O)C(OC2C(NC(=O)C(O)CN)CC(N)C(OC3OC(CN)C(O)C(O)C3O)C2O)OCC1(C)O (centres undefined) | · | 0% | · | -4% | · | ·
CN1C(=O)CSc2ccc(NC(=O)N3CCC(N4CCCCC4)CC3)cc21 | -15% | · | 6% | 12µM* | 0% | 2%
Cc1cc(C)nc(SCCn2c(N3CCC(C)CC3)nc3c2c(=O)n(C)c(=O)n3C)n1 | -18% | 42% | 5% | 2.3µM* | 0% | -9%
Cc1ccccc1CC(=O)N1CC(C)OC(C)C1 (centres undefined) | -3% | 6% | -2% | 50% | -3% | -10%
Clc1cccc(CSc2nnc(C3CCNCC3)o2)c1 | · | · | · | · | -3% | 1%
